# Reference: PubChem BioAssay AID1490 (National Center for Advancing Translational Sciences (NCATS), 2009)
# Screen size: about 310,000 compounds; about 11,000 (3.5%) were called active. Roughly 4% stayed inconclusive and do not appear here. What follows is part of a selection rich in actives, with near analogues and random picks from the rest. A number with no mark means an inactive call. Calls follow the shape of the dose curve; as a rule, active = well fitted inhibition curve with a large enough effect; inconclusive = small, poorly fitted or top-dose-only effect, or another doubt; inactive = no such curve, though single readings can be large or run the other way.
# Target: 4'-phosphopantetheinyl transferase ffp (Bacillus subtilis) (UniProt Q9F4F7)
# Test: qHTS Assay for Inhibitors of Bacillus subtilis Sfp phosphopantetheinyl transferase (PPTase);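 also: the enzyme is Sfp with the accession as filed and its product quenches rhodamine fluorescence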;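 as to largest response in the series, negative = inhibition: 0% = enzyme reaction without inhibitor and -100% = no enzyme wells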
# Settings: Biochemical Sfp PPTase activity
# Description: Assay Submitter: Michael Burkart, University of California, San Diego
# Screening Center PI: Austin, C.P.
# Screening Center: NIH Chemical Genomics Center [NCGC]
# The covalent attachment of a phosphopantetheinyl (4'-PP) arm to a variety of synthases and other proteins is a key posttranslational protein modification. The 4'-PP is installed on the proteins post-translationally from coenzyme A (CoA) on a conserved serine residue by action of phosphopantetheinyl transferase (PPTase) enzymes. Phosphopantetheinylation is essential for synthase activity, and removal of the PPTase gene precludes natural product synthesis in microorganisms, or in the case of fatty acid biosynthesis, renders the organism unviable. PPTase enzymes belong to a distinct structural superfamily. Within bacteria, these enzymes are grouped into two classes based upon primary structure, the AcpS-Type and Sfp-Type PPTases.
# Sfp-type PPTases, corresponding to an activator of surfactin production in Bacillus subtilis, are responsible for modifying type I polyketide and nonribosomal peptide synthases of prokaryotes. Sfp-type PPTases are responsible for the activation of a variety of pathogen-associated virulence factors. Among these compounds are toxins such as mycolactone from Mycobacterium ulcerans, siderophores such as vibriobactin from Vibrio cholerae or mycobactin from Mycobacterium tuberculosis, as well as the mycolic acids which form the waxy cell wall of Mycobacteria. The biosyntheses of these natural products are considered attractive targets for drug design.
# In search of small molecule Sfp-PPTase inhibitors, a fluorescence quenching assay was developed for detection of Bacillus subtilis Sfp-PPTase enzymatic activity in a miniaturized high-throughput format. The consensus ybbr acceptor peptide […] was N-terminally labeled with Black Hole Quencher-2 (BHQ-2) and used in combination with rhodamine-labeled coenzyme A as a co-substrate.
# Inhibition of Sfp-PPTase was detected by recording the fluorescence intensity change over a 30-minute reaction period at a 525 nm excitation and 598 nm emission. Reagents were supplied by Michael Burkart and Timothy Foley, University of California at San Diego.
# This BioAssay deposition is for validation of the developed Sfp-PPtase assay.
# Assay Buffer: 50 mM Hepes-Na pH 7.6, 10 mM MgCl2, 0.01% Nonidet P-40, and 0.01% BSA.
# 3 uL of Sfp-PPTase enzyme (final concentration 15 nM) and 1 uL of substrate mixture (final concentration for rhodamine-CoA and BHQ-2-YbbR 5 uM and 12.5 uM, respectively) dispensed in columns 1, 2, 5 - 48. Columns 1 and 2 used to generate neutral control (uninhibited reaction)
# Three uL of reagents, consisting of buffer (in columns 3 and 4 as negative control) and Sfp-PPTase (in columns 1, 2, 5 - 48) were dispensed into 1,536-well Greiner black solid bottom plate. Compounds (23 nL) were transferred via Kalypsys pintool equipped with 1,536-pin array. The plate was incubated for 15 min at room temperature, followed by the addition of 1 uL substrate to start the reaction. The plate was then centrifuged at 1000 rpm for 15 seconds, and the fluorescence intensity recorded on a ViewLux High-throughput CCD imager (Perkin-Elmer) using standard BODIPY optics (525 nm excitation and 598 nm emission). The plate was then incubated for 30 minutes, and a second read on the ViewLux was performed. The fluorescence intensity difference over the 30-minute period was used to calculate the respective reaction rate for each well.
# Potency is read from the fitted curve at half-maximal effect.
SMILES,Potency,"largest response in the series, negative = inhibition"
Cc1ccc(-n2nc(-c3ccco3)cc2C(=O)NCc2cccnc2)cc1,10 µM (active),–
Cc1cnc(NC(=O)c2ccc(Cl)nc2)s1,–,3.16%
COc1ccc(CNC(=O)CN(c2ccc(OC)c(Cl)c2)S(=O)(=O)c2ccc(C)cc2)cc1,–,17.9%
CC(C)C(=O)Nc1ccc(C(=O)NNC(=O)c2cccs2)cc1,–,-14.7%
CC(C)CCn1c(=O)c2c(nc3n2CCCN3Cc2ccccc2)n(C)c1=O,–,4.31%
COC(=O)C1=C(C)NC(=O)NC1/C=C/c1ccccc1 (centres undefined),–,6.06%
CCCSc1nc(NCc2ccco2)c2c3c(sc2n1)COC(C)(CC)C3 (centres undefined),–,-1.25%
O=C(CNC(=O)c1ccccc1)Oc1ccc([N+](=O)[O-])cc1,–,7.55%
COc1cccc(NC(=O)C2C(c3ccccc3)C2(Cl)Cl)c1 (centres undefined),–,11.1%
Cc1ccccc1N1CCN(CC(=O)NCc2ccc(Cl)cc2)CC1,–,9.8%
O=C(c1ccc[nH]c1=S)N1CCN(S(=O)(=O)c2ccc(Br)cc2Cl)CC1,79.4 µM (active),–
CCOC(=O)C1=NO[C@@]2(C=C(Br)C(=O)[C@H]3O[C@H]32)C1,31.6 µM (active),–
O=C1c2cccc3cc(Br)cc(c23)C(=O)N1Nc1ccccc1,–,9.09%
CCOc1ccccc1N1CCN(C(=S)Nc2ccc(S(N)(=O)=O)cc2)CC1,–,-3.97%
CC1CCN(C2=NC(=O)/C(=C/c3ccc(O)cc3)S2)CC1,–,14%
O=C(O)CCC(=O)N(Cc1ccccc1)Cc1ccccc1,–,17.6%
CCS(=O)(=O)c1cc([N+](=O)[O-])c(Sc2ccccc2N)s1,3.98 µM (active),–
COc1cc(C(C(=O)NC2CCCC2)N(C(=O)c2ccco2)c2ccccc2C(C)=O)cc(OC)c1OC (centres undefined),–,9.66%
COc1c2c(cc3occ(-c4ccc5c(c4)OCO5)c(=O)c13)OC(C)(C)C=C2,39.8 µM (active),–
COc1ccccc1NC(=O)CSc1nnc(C)n1CC1CCCO1 (centres undefined),–,14.7%

SMILES,Potency,"largest response in the series, negative = inhibition"
Cc1ccc(C(=O)O/N=C(\N)c2ccccn2)cc1Cl,–,2.02%
C=CCOC(=O)C(C(C)=O)C(NC(=O)OC)c1ccccc1 (centres undefined),–,17.2%
O=C(Nc1ccc(S(=O)(=O)NCC2CCCO2)cc1)c1ccc(F)cc1 (centres undefined),–,10.5%
Cc1cccc(NC(=O)NC(=S)NC(=O)c2ccccc2)c1,–,18.4%
CCOC(=O)C1(Cc2cccc(OC)c2)CCN(Cc2csc(C(C)=O)c2)CC1,–,5.75%
O=C(Cc1c(Cl)cccc1Cl)NC1CC1,–,11.4%
c1ccc(COc2ccccc2CNCc2cccnc2)cc1,56.2 µM (active),–
O=C(Cc1ccc(F)cc1)N/N=C/c1ccc2c(c1)OCO2,–,18.6%
CCCCC(=O)Nc1nnc(S(=O)(=O)N(C)Cc2ccco2)s1,–,-1.11%
Cc1cc(=O)[nH]c(Nc2cccc(Br)c2)n1,–,-3.95%
O=C(NN1C(=O)C2C3C=CC(C4CC34)C2C1=O)c1ccc(Cl)cc1 (centres undefined),–,27.6%
COc1ccc2nc(SCc3ccccc3)nc(C)c2c1,–,-4.22%
CCN(CC)S(=O)(=O)c1ccc(C(=O)N2CCN(C3=NS(=O)(=O)c4ccccc43)CC2)cc1,–,14.9%
CCOC(CNC(=O)C1CCN(S(=O)(=O)c2ccc3nc4c(c(C(=O)O)c3c2)CC(C)CC4)CC1)OCC (centres undefined),–,9.57%
CC(OC(=O)c1ccc2noc(-c3ccccc3)c2c1)C(N)=O (centres undefined),–,9.21%
O=C(N/N=C/c1ccccn1)C12CC3CC(CC(C3)C1)C2,–,-35%
O=C1C(c2ccccn2)=[N+]([O-])c2ccccc21,56.2 µM (active),–
COc1cc(/C=C2\SC(=O)NC2=O)ccc1OCc1ccc(Cl)nc1,–,-9.24%
Cc1ccc(-c2nn(-c3cccc(F)c3)cc2CNCCc2ccncc2)o1,–,-5%
O=S(=O)(NC1CC1)c1ccc(F)c(F)c1,–,16.5%

SMILES,Potency,"largest response in the series, negative = inhibition"
Cc1cc(C)c(S(=O)(=O)c2cc(F)ccc2C)c(=O)[nH]1,–,27.3%
COc1ccc(C(=O)Nc2cc(C)c(NC(=O)c3ccccc3OC)cn2)cc1,–,-0.964%
CCc1ccccc1N(CC(=O)NCCSCc1ccco1)S(C)(=O)=O,17.8 µM (active),–
CCOC(=O)c1cc(Sc2ccccc2N)cc(C(=O)OCC)n1,–,2.06%
COc1ccccc1-n1c(-c2cc(-c3ccco3)[nH]n2)n[nH]c1=S,50.1 µM (active),–
Cc1c(-c2cccc(Cl)c2)nc2ccccc2c1C(=O)OCC(=O)N(C)C1CCS(=O)(=O)C1 (centres undefined),–,1.32%
O=C(CN1C(=O)COc2ccc(Cl)cc21)Nc1ccc(N2CCOCC2)cc1,–,9.73%
COc1ccc(N2CCN(S(=O)(=O)c3ccc4c(c3)N(C(C)=O)CCO4)CC2)cc1,–,11.9%
CC(=N\NC(=O)c1cc(Br)ccc1O)/C(=N/O)C(=O)Nc1ccccc1,–,16.6%
COc1cccc(CN2CCN(Cc3ccc4cccc(F)c4n3)CC2CCO)c1 (centres undefined),–,13.8%
Clc1ccc(N/N=C/c2cccs2)nn1,–,-26.9%
COC(=O)C(C)Oc1ccc2c(c1)O/C(=C\c1cccc(Br)c1)C2=O (centres undefined),–,-9.46%
COc1ccc(N2CCC(N3CCN(C)C(CCO)C3)CC2)cc1 (centres undefined),–,-5.05%
COc1ccc(/C=C2\SC(=S)N(CCC(=O)Nc3ccccn3)C2=O)cc1OC,–,11%
CCOc1ccc(-n2c(SCC(=O)Nc3ccc(OC)cc3)nc3sc4c(c3c2=O)CCN(C)C4)cc1,–,-4.55%
CCC/C(C)=N\Nc1nc2c(c(=O)n(C)c(=O)n2C)n1C,39.8 µM (active),–
Cc1cccc(NC(=O)N2CCCCCC2)c1C,–,3.74%
COc1ccc(OCC(=O)Nc2nnc(-c3ccco3)s2)cc1,–,-15%
O=C(Oc1ccccc1C(=S)N1CCCCC1)c1cc([N+](=O)[O-])cc([N+](=O)[O-])c1,31.6 µM (active),–
